Bioassay records: PubChem BioAssay, several laboratories
ssDAF-12 act = S. stercoralis DAF-12 activation, primary screen; HEK293 ssDAF-12/GRIP1 lit1-tk-luc reporter, luminescence; % of 3 µM dafachronic acid response; activation, % at 6.8 µM; 370,000 compounds, 1% hits; AID 652126;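 active = activation above the mean over all tested compounds plus 3 SD, cut at about 0.9% in these data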;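 also: 0% = DMSO-only wells and 100% = 3 µM delta7-dafachronic acid wells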
hcDAF12 agonist = activates DAF-12 receptor from parasite H. contortus; HEK293 hcDAF-12 lit1-tk-luc reporter, luminescence; 0% DMSO, 100% Δ7-dafachronic acid; activation, % at 6.8 µM; 370,000 compounds, 1.4% hits;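 active = activation above the mean of all tested compounds plus 3 SD, cut at about 5.5% in these data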;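 also: 100% = response to 3 µM Δ7-dafachronic acid high control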
hgDAF12 agonist = activates the H. glycines DAF-12 receptor ligand-binding domain | HEK293 GAL4-hgDAF12 UAS-luciferase reporter, agonist luminescence; normalized to butyrate control | activation, % at 6.8 µM | 370,000 compounds, 1.8% hits | AID 687014;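 active = activation above a cutoff set at the mean of all screened compounds plus 3 SD, cut at about 10% in these data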;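 also: 0% = DMSO wells and 100% = sodium butyrate wells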
DAX1 inh-1 = blocks DAX1 repression of SF-1 activated StAR promoter. HEK293T StAR-luciferase reporter, SF-1/DAX-1 repression relief. inhibition, % at 6.8 µM. 370,000 compounds, 1.1% hits;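 active = inhibition above the mean over all tested compounds plus 3 SD, cut at about 3.6% in these data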;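 also: 0% = DAX-1 cells with DMSO and 100% = cells lacking DAX-1 with DMSO; higher inhibition means more luminescence from relief of DAX-1 repression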
DAX1 inh-2 = NR0B1 (DAX1) inhibition. P51843. HEK293 Gal4-DAX1 luciferase reporter, luminescence. inhibition, % at 6.75 µM. 340,000 compounds, 0.99% hits;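 active = inhibition above the mean over all tested compounds plus 3 SD, cut at about 4.2% in these data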;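 also: 0% = DAX1-transfected cells with DMSO and 100% = empty-vector control cells with DMSO; inhibition shows as a rise in luminescence from relieved DAX1 repression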
NR1D1 modulator = modulators of human Rev-erb alpha DNA binding | P20393 | Rev-erbα–FITC-DNA binding, fluorescence polarization, 90 min | 370,000 compounds, 0.79% hits | activity, % at 10 µM;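 active = activity above about 14%, limit read from the data; passing the limit was not always enough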;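 also: 0% = DMSO wells with 35 nM protein and 100% = DMSO wells with 750 nM protein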
Target sequence (P20393 whole entry, looked up): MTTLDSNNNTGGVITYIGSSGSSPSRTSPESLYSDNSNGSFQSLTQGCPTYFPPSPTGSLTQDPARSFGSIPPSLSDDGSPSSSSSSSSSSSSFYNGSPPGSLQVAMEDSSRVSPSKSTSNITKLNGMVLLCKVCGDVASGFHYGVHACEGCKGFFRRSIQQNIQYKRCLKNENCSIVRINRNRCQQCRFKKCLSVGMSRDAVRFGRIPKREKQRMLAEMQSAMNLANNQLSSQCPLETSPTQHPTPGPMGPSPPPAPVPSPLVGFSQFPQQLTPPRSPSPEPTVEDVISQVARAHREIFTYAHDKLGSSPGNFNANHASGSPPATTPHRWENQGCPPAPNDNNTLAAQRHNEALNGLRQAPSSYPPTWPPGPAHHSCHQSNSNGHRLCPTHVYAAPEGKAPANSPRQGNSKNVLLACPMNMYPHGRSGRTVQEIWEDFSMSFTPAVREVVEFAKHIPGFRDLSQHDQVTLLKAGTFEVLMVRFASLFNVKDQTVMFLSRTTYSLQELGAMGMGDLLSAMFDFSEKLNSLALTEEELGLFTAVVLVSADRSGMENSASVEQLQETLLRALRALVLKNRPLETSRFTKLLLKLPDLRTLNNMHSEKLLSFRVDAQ
DAX1 conf = confirmation of human DAX1 (NR0B1) inhibitors; HEK293T StAR-promoter luciferase reporter, SF-1/DAX-1 repression; shares compounds with DAX1 inh-1; 2,400 compounds, 87% hits; AID 652134; inhibition, % at 6.8 µM;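 active = inhibition above the average of every tested compound plus 3 SD, cut at about 3.8% in these data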;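 also: 0% = DAX-1 cells with DMSO and 100% = no DAX-1 control cells with DMSO; active compounds raise luminescence by relieving repression of the StAR reporter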
SF1 mutant ctr = counter-screen for DAX1 inhibitors: nonselective inhibitors with SF-1 AF2 mutant; inhibition, % at 6.8 µM; HEK293 StAR-luciferase, luminescence; shares compounds with DAX1 inh-1; 2,400 compounds, 78% hits; AID 652136;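 active = inhibition above the mean of all tested compounds plus 3 SD, cut at about 3% in these data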;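 also: 0% = DAX-1 transfected cells with DMSO and 100% = cells without DAX-1 with DMSO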
* = called active by the depositor; / = no result given. Rows were chosen to be rich in hits. Some 4.8% of all compounds tested hit in one or more screens of this group.

SMILES	ssDAF-12 act	hcDAF12 agonist	hgDAF12 agonist	DAX1 inh-1	DAX1 inh-2	NR1D1 modulator	DAX1 conf	SF1 mutant ctr
COC(=O)[C@]12C[C@H](CC(=O)NCc3cccc4ccccc34)C(=O)N(Cc3ccccc3)C1=C[C@H](C(C)C)O[C@@H]2C1CC1	-1	0	0	0	/	1	/	/
CCCCCCN1C[C@@H](O)[C@H](n2cc(COC(=O)c3ccccc3)nn2)C[C@@H]1c1ccccc1	-1	-2	-2	4.6*	1	-3	-1	-1
CC(=O)c1ccc(-c2c(CCO)sc3ccccc23)cc1	-1	2	8	5.7*	/	-1	3	3.0*
C/C(=N\NC(=O)c1cc2c(s1)CCC(C)C2)c1ccc[nH]1 (stereo not given)	0	6	8	6.2*	2	-5	7.3*	4.4*
O=C(/C=C/c1ccc(S(=O)(=O)N2CCOCC2)cc1)NCc1ccccc1F	-1	0	-3	5.0*	0	-2	0	1
CC(=O)Oc1ccc(Cn2cnc3cc4ccccc4cc32)cc1	-1	0	-1	0	0	1	/	/
Cc1ccc2oc(C(=O)N3CCCCCC3)c(C)c2c1	0	4	10	5.3*	2	5	5.2*	3.5*
CCCC[C@H](C)C[C@H](O)/C=C/[C@H]1[C@H](O)CC(=O)[C@@H]1CCCC/C=C/C(=O)O	/	/	/	/	/	-4	/	/
O=[N+]([O-])c1cccc(/C=N/N2CCN(Cc3ccccc3)CC2)c1	-1	-1	5	0	2	4	/	/
CCOC(=O)C1=NOC(C(=O)NC2CCCC2)(C(=O)C2CC2)C1 (stereo not given)	-1	-2	-2	-1	/	0	/	/
COc1ccc(C(=O)Nc2cnccn2)cc1[N+](=O)[O-]	-1	-1	3	-5	2	2	/	/
COc1ccc(C(CNC(=O)c2cccc(S(=O)(=O)Nc3ccccc3OC)c2)N2CCCC2)cc1 (stereo not given)	-1	-1	0	5.7*	1	10	6.3*	3.4*
Cc1ccc(Nc2n[nH]c(=S)s2)cc1F	0	1	6	5.4*	2	-5	4.3*	2.9*
CC1CCN(CCCCOc2ccc(Cl)cc2)CC1	/	/	/	/	1	/	/	/
Cn1cccc1/C=N/NC(=O)c1cccs1	0	1	11*	5.5*	2	3	5.7*	3.7*
Cc1ccc(CNC(=O)Cc2noc3ccccc23)cc1	0	3	11*	9.5*	0	7	8.2*	4.8*
CCOC(=O)N1CCN(C(=O)c2ccc3oc(CCCc4ccccc4)nc3c2)CC1	-1	3	8	5.2*	2	0	6.0*	2
C=CCc1cc(/C=N/n2cnnc2)cc(OCC)c1O	-1	0	1	0	1	-8	/	/
Cc1cc(N)n2ncc(-c3cccc(Br)c3)c2n1	0	4	10	4.9*	0	5	7.0*	3.7*
Cc1ccc(CN(C)C(=O)C2CCC(=O)N(CCc3ccccc3)C2)o1 (stereo not given)	-1	2	4	5.8*	1	-7	4.2*	3.6*
COC(=O)C[C@@H]1CC[C@@H]2[C@@H](COc3ccc(NC(=O)Nc4ccc(F)cc4)cc3C(=O)N2C)O1	0	1	1	-1	/	2	/	/
CC1(C)O[C@@H]2CC3C4CCC5=CC(=O)CCC5(C)[C@]4(F)C(O)CC3(C)[C@]2(C(=O)CCl)O1 (stereo not given in full)	/	/	/	/	/	-2	/	/
CC(=O)c1coc2c1cc(O)c1ccccc12	-1	-2	2	0	-1	-1	/	/
CC(C)(C)c1ccc(S(=O)(=O)N2CCCC(C(=O)NCc3cccs3)C2)cc1 (stereo not given)	-2	-1	3	-1	/	-3	/	/
COc1ccc2oc(C(=O)NCCC(C)C)c(C)c2c1	0	5	9	6.1*	2	-6	14*	6.2*
SMILES	ssDAF-12 act	hcDAF12 agonist	hgDAF12 agonist	DAX1 inh-1	DAX1 inh-2	NR1D1 modulator	DAX1 conf	SF1 mutant ctr
CC(=O)Nc1nnc(COc2ccc(Cl)cc2)s1	1	3	13*	5.5*	2	-5	6.2*	3.0*
CN(Cc1ccccc1)S(=O)(=O)c1cccc(C(=O)OCC2CCCCC2)c1	-2	0	-1	0	/	-2	/	/
Cc1ccc(NC(=O)NC(=O)COc2ccc(Cl)cc2Cl)c(C)c1	-1	0	-1	0	-1	2	/	/
O=C(C(=O)N1CCN(S(=O)(=O)c2cccc3ccccc23)CC1)c1cccc(C(F)(F)F)c1	1	-1	0	-2	/	-1	/	/
O=C(O)c1cccc(N/N=C/c2ccc(F)c(F)c2)c1	0	3	9	5.0*	-2	0	11*	7.2*
CCOC(=O)c1sc(NC(=O)c2cncc(Br)c2)nc1C	-1	-1	2	0	/	-7	/	/
CCOC(=O)[C@]12CCCCC/C=C\1N(Cc1ccc(OC)cc1)C(=O)[C@H]2CC(=O)NCc1cccc(C(F)(F)F)c1	-2	0	-1	0	/	-1	/	/
c1nc(NCC2CC2)c2cc(-c3ccc4c(c3)OCO4)ccc2n1	0	3	7	/	/	-3	/	/
Cc1cccc(-n2ccnc2CN2CCN(C3CCCC3)C(CCO)C2)c1 (stereo not given)	-1	-1	-2	0	2	-1	/	/
CCOC(=O)c1ccc2nc(NC(=O)C(C)C)sc2c1	0	1	13*	4.6*	2	-2	4	2
Fc1ccc(-c2nc3ccc(Cl)cn3c2Cc2cccc(F)c2)cc1	-1	1	2	1	/	1	/	/
O=c1[nH]c(=O)n([C@H]2C[C@H](O)[C@@H](CO)O2)cc1I	0	1	10	5.6*	0	-3	14*	6.1*
